From PubChem BioAssay AID1159580 (chemical genetic matrix, 2015)
Screen size: about 5,500 compounds; about 2,000 (36%) were called active. Another 18% or so got no clear call; they are omitted. Cut-off read from the data, not from the text of the source: active = normalized growth mostly below about 0.91 (no sharp cut-off); inconclusive = no clear call, values can overlap the other calls; inactive = mostly above about 0.92. The list shows a part of the results.

Experiment: chemical genetic growth profiling, strain panel (AID 1159580);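 note: tested at 20 µM; growth read once vehicle control cultures reached saturation at 30 °C; 1 = growth at the plate median or of vehicle wells; lower values mean less growth of the strain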
Details: growth OD

Measured: normalized growth

COc1ccc2c(c1)C1(C)CCC(=O)CC1CC2 (stereo not drawn)
inactive: S. cerevisiae deletion strains, locus YAL021C, strain ccr4, stronger effect = lower value 1.01 | S. cerevisiae deletion strains, locus YAL026C, strain drs2, stronger effect = lower value 1.04 | S. cerevisiae deletion strains, locus YAL030W, strain snc1, stronger effect = lower value 1 | S. cerevisiae deletion strains, locus YBL061C, strain skt5, stronger effect = lower value 1.01 | S. cerevisiae deletion strains, locus YBR009C, strain hhf1, stronger effect = lower value 1.01 | S. cerevisiae deletion strains, locus YBR021W, strain FUR4, stronger effect = lower value 0.976 | S. cerevisiae deletion strains, locus YBR023C, strain chs3, stronger effect = lower value 1.01 | S. cerevisiae deletion strains, locus YBR171W, strain sec66, stronger effect = lower value 1.01 | S. cerevisiae deletion strains, locus YBR229C, strain ROT2, stronger effect = lower value 0.994 | S. cerevisiae deletion strains, locus YBR231C, strain swc5, stronger effect = lower value 1.04 | S. cerevisiae deletion strains, locus YBR279W, strain paf1, stronger effect = lower value 1 | S. cerevisiae deletion strains, locus YCL011C, strain gbp2, stronger effect = lower value 1.01 | S. cerevisiae deletion strains, locus YCL016C, strain dcc1, stronger effect = lower value 1 | S. cerevisiae deletion strains, locus YCL029C, strain bik1, stronger effect = lower value 0.986 | S. cerevisiae deletion strains, locus YCL061C, strain MRC1, stronger effect = lower value 1.01 | S. cerevisiae deletion strains, locus YCL069W, strain vba3, stronger effect = lower value 1 | S. cerevisiae deletion strains, locus YCR088W, strain abp1, stronger effect = lower value 1.01 | S. cerevisiae deletion strains, locus YDL005C, strain med2, stronger effect = lower value 1.01 | S. cerevisiae deletion strains, locus YDL035C, strain GPR1, stronger effect = lower value 1.01 | S. cerevisiae deletion strains, locus YDL040C, strain nat1, stronger effect = lower value 0.999 | S. cerevisiae deletion strains, locus YDL074C, strain BRE1, stronger effect = lower value 1.02 | S. cerevisiae deletion strains, locus YDL101C, strain DUN1, stronger effect = lower value 0.998 | S. cerevisiae deletion strains, locus YDL134C, strain PPH21, stronger effect = lower value 0.947 | S. cerevisiae deletion strains, locus YDL185W, strain tfp1, stronger effect = lower value 0.989 | S. cerevisiae deletion strains, locus YDL192W, strain arf1, stronger effect = lower value 0.989 | S. cerevisiae deletion strains, locus YDR001C, strain nth1, stronger effect = lower value 1.01 | S. cerevisiae deletion strains, locus YDR069C, strain doa4, stronger effect = lower value 1.02 | S. cerevisiae deletion strains, locus YDR101C, strain arx1, stronger effect = lower value 1 | S. cerevisiae deletion strains, locus YDR137W, strain rgp1, stronger effect = lower value 0.967 | S. cerevisiae deletion strains, locus YDR150W, strain NUM1, stronger effect = lower value 0.991 | S. cerevisiae deletion strains, locus YDR159W, strain sac3, stronger effect = lower value 1.06 | S. cerevisiae deletion strains, locus YDR162C, strain NBP2, stronger effect = lower value 1 | S. cerevisiae deletion strains, locus YDR195W, strain ref2 1.04 | S. cerevisiae deletion strains, locus YDR297W, strain sur2, stronger effect = lower value 1.02 | S. cerevisiae deletion strains, locus YDR318W, strain mcm21, stronger effect = lower value 0.988 | S. cerevisiae deletion strains, locus YDR334W, strain swr1, stronger effect = lower value 1 | S. cerevisiae deletion strains, locus YDR335W, strain msn5, stronger effect = lower value 1.01 | S. cerevisiae deletion strains, locus YDR388W, stronger effect = lower value 0.989 | S. cerevisiae deletion strains, locus YDR392W, strain spt3, stronger effect = lower value 0.996 | S. cerevisiae deletion strains, locus YDR502C, strain sam2, stronger effect = lower value 0.977 | S. cerevisiae deletion strains, locus YEL003W, strain gim4, stronger effect = lower value 1.01 | S. cerevisiae deletion strains, locus YEL037C, strain rad23, stronger effect = lower value 1.02 | S. cerevisiae deletion strains, locus YEL061C, strain CIN8 (second series), stronger effect = lower value 1.01 | S. cerevisiae deletion strains, locus YEL061C, strain CIN8, stronger effect = lower value 0.993 | S. cerevisiae deletion strains, locus YER015W, strain faa2, stronger effect = lower value 1.01 | S. cerevisiae deletion strains, locus YER016W, strain bim1, stronger effect = lower value 1 | S. cerevisiae deletion strains, locus YER110C, stronger effect = lower value 0.979 | S. cerevisiae deletion strains, locus YER111C, strain swi4, stronger effect = lower value 1.01 | S. cerevisiae deletion strains, locus YER155C, strain BEM2 (second series), stronger effect = lower value 1.02 | S. cerevisiae deletion strains, locus YER155C, strain BEM2, stronger effect = lower value 0.988 | S. cerevisiae deletion strains, locus YER167W, strain BCK2, stronger effect = lower value 0.999 | S. cerevisiae deletion strains, locus YFR010W, strain ubp6, stronger effect = lower value 1.02 | S. cerevisiae deletion strains, locus YGL078C, strain dbp3, stronger effect = lower value 0.982 | S. cerevisiae deletion strains, locus YGL086W, strain mad1, stronger effect = lower value 0.98 | S. cerevisiae deletion strains, locus YGL167C, strain pmr1, stronger effect = lower value 1.01 | S. cerevisiae deletion strains, locus YGL173C, strain kem1, stronger effect = lower value 1.01 | S. cerevisiae deletion strains, locus YGL227W, strain vid30, stronger effect = lower value 1.01 | S. cerevisiae deletion strains, locus YGL240W, strain doc1, stronger effect = lower value 1.01 | S. cerevisiae deletion strains, locus YGL248W, strain PDE1, stronger effect = lower value 0.971 | S. cerevisiae deletion strains, locus YGL253W, strain hxk2, stronger effect = lower value 1.03 | S. cerevisiae deletion strains, locus YGR135W, strain pre9, stronger effect = lower value 0.965 | S. cerevisiae deletion strains, locus YGR252W, strain gcn5, stronger effect = lower value 0.96 | S. cerevisiae deletion strains, locus YHR013C, strain ard1, stronger effect = lower value 1.05 | S. cerevisiae deletion strains, locus YHR027C, strain rpn1, stronger effect = lower value 1.03 | S. cerevisiae deletion strains, locus YHR030C, strain SLT2, stronger effect = lower value 0.993 | S. cerevisiae deletion strains, locus YHR079C, strain IRE1 (second series), stronger effect = lower value 0.991 | S. cerevisiae deletion strains, locus YHR094C, strain hxt1, stronger effect = lower value 0.984 | S. cerevisiae deletion strains, locus YHR129C, strain ARP1, stronger effect = lower value 0.993 | S. cerevisiae deletion strains, locus YHR142W, strain chs7, stronger effect = lower value 1.02 | S. cerevisiae deletion strains, locus YHR200W, strain rpn10, stronger effect = lower value 0.985 | S. cerevisiae deletion strains, locus YIL066C, strain RNR3, stronger effect = lower value 1.01 | S. cerevisiae deletion strains, locus YIL073C, strain SPO22, stronger effect = lower value 0.994 | S. cerevisiae deletion strains, locus YIL125W, strain kgd1, stronger effect = lower value 0.987 | S. cerevisiae deletion strains, locus YIR030C, strain dcg1, stronger effect = lower value 0.983 | S. cerevisiae deletion strains, locus YJL092W, strain hpr5, stronger effect = lower value 1.01 | S. cerevisiae deletion strains, locus YJL095W, strain BCK1 (second series), stronger effect = lower value 1.01 | S. cerevisiae deletion strains, locus YJL095W, strain BCK1, stronger effect = lower value 0.953 | S. cerevisiae deletion strains, locus YJL115W, strain asf1, stronger effect = lower value 1.02 | S. cerevisiae deletion strains, locus YJL129C, strain trk1, stronger effect = lower value 1.01 | S. cerevisiae deletion strains, locus YJL134W, strain LCB3, stronger effect = lower value 0.992 | S. cerevisiae deletion strains, locus YJL154C, strain vps35, stronger effect = lower value 1.01 | S. cerevisiae deletion strains, locus YJL164C, strain tpk1, stronger effect = lower value 1.01 | S. cerevisiae deletion strains, locus YJL166W, strain qcr8, stronger effect = lower value 1.01 | S. cerevisiae deletion strains, locus YJL168C, strain set2, stronger effect = lower value 0.989 | S. cerevisiae deletion strains, locus YJL187C, strain SWE1 (second series), stronger effect = lower value 0.979 | S. cerevisiae deletion strains, locus YJL187C, strain SWE1, stronger effect = lower value 1.01 | S. cerevisiae deletion strains, locus YJR043C, strain POL32, stronger effect = lower value 1.03 | S. cerevisiae deletion strains, locus YKL009W, strain mrt4, stronger effect = lower value 0.969 | S. cerevisiae deletion strains, locus YKL068W, stronger effect = lower value 0.978 | S. cerevisiae deletion strains, locus YKL085W, strain MDH1 (second series), stronger effect = lower value 0.984 | S. cerevisiae deletion strains, locus YKL085W, strain MDH1, stronger effect = lower value 0.984 | S. cerevisiae deletion strains, locus YKL160W, strain elf1, stronger effect = lower value 1 | S. cerevisiae deletion strains, locus YKR001C, strain vps1, stronger effect = lower value 0.965 | S. cerevisiae deletion strains, locus YKR026C, strain gcn3, stronger effect = lower value 1.01 | S. cerevisiae deletion strains, locus YKR091W, strain srl3, stronger effect = lower value 1.01 | S. cerevisiae deletion strains, locus YLL001W, strain dnm1, stronger effect = lower value 1.01 | S. cerevisiae deletion strains, locus YLL026W, stronger effect = lower value 1 | S. cerevisiae deletion strains, locus YLL041C, strain sdh2, stronger effect = lower value 1 | S. cerevisiae deletion strains, locus YLR027C, strain aat2, stronger effect = lower value 1 | S. cerevisiae deletion strains, locus YLR039C, strain RIC1, stronger effect = lower value 0.957 | S. cerevisiae deletion strains, locus YLR058C, strain SHM2, stronger effect = lower value 0.996 | S. cerevisiae deletion strains, locus YLR102C, strain apc9, stronger effect = lower value 0.98 | S. cerevisiae deletion strains, locus YLR221C, strain rsa3, stronger effect = lower value 1.03 | S. cerevisiae deletion strains, locus YLR258W, strain gsy2, stronger effect = lower value 1.02 | S. cerevisiae deletion strains, locus YLR262C, strain YPT6 (second series), stronger effect = lower value 0.99 | S. cerevisiae deletion strains, locus YLR268W, strain sec22, stronger effect = lower value 0.978 | S. cerevisiae deletion strains, locus YLR320W, strain mms22, stronger effect = lower value 1.02 | S. cerevisiae deletion strains, locus YLR330W, strain CHS5, stronger effect = lower value 0.986 | S. cerevisiae deletion strains, locus YLR342W, strain FKS1 (second series), stronger effect = lower value 0.949 | S. cerevisiae deletion strains, locus YLR342W, strain FKS1, stronger effect = lower value 1.01 | S. cerevisiae deletion strains, locus YLR357W, strain rsc2, stronger effect = lower value 1.01 | S. cerevisiae deletion strains, locus YLR370C, strain arc18, stronger effect = lower value 1 | S. cerevisiae deletion strains, locus YLR371W, strain rom2, stronger effect = lower value 1 | S. cerevisiae deletion strains, locus YLR384C, strain iki3, stronger effect = lower value 1.01 | S. cerevisiae deletion strains, locus YLR418C, strain cdc73, stronger effect = lower value 0.962 | S. cerevisiae deletion strains, locus YML016C, strain PPZ1, stronger effect = lower value 0.987 | S. cerevisiae deletion strains, locus YML032C, strain rad52, stronger effect = lower value 0.996 | S. cerevisiae deletion strains, locus YML120C, strain ndi1, stronger effect = lower value 0.996 | S. cerevisiae deletion strains, locus YML124C, strain tub3, stronger effect = lower value 0.98 | S. cerevisiae deletion strains, locus YMR058W, strain fet3, stronger effect = lower value 1.02 | S. cerevisiae deletion strains, locus YMR078C, strain ctf18, stronger effect = lower value 0.985 | S. cerevisiae deletion strains, locus YMR125W, strain sto1, stronger effect = lower value 0.994 | S. cerevisiae deletion strains, locus YMR129W, stronger effect = lower value 1.01 | S. cerevisiae deletion strains, locus YMR205C, strain PFK2, stronger effect = lower value 1.01 | S. cerevisiae deletion strains, locus YMR223W, strain ubp8, stronger effect = lower value 0.975 | S. cerevisiae deletion strains, locus YMR231W, strain pep5, stronger effect = lower value 1.01 | S. cerevisiae deletion strains, locus YMR263W, strain SAP30, stronger effect = lower value 0.99 | S. cerevisiae deletion strains, locus YMR307W, strain GAS1, stronger effect = lower value 1.04 | S. cerevisiae deletion strains, locus YNL067W, strain RPL9B, stronger effect = lower value 0.974 | S. cerevisiae deletion strains, locus YNL071W, strain lat1, stronger effect = lower value 1 | S. cerevisiae deletion strains, locus YNL209W, strain ssb2, stronger effect = lower value 1.01 | S. cerevisiae deletion strains, locus YNL233W, strain BNI4, stronger effect = lower value 0.971 | S. cerevisiae deletion strains, locus YNL248C, strain rpa49, stronger effect = lower value 1.06 | S. cerevisiae deletion strains, locus YNL250W, strain rad50, stronger effect = lower value 0.994 | S. cerevisiae deletion strains, locus YNL271C, strain bni1, stronger effect = lower value 0.986 | S. cerevisiae deletion strains, locus YNL298W, strain CLA4, stronger effect = lower value 0.982 | S. cerevisiae deletion strains, locus YNL307C, strain MCK1, stronger effect = lower value 0.98 | S. cerevisiae deletion strains, locus YNL322C, strain KRE1 (second series), stronger effect = lower value 0.995 | S. cerevisiae deletion strains, locus YNR049C, strain mso1, stronger effect = lower value 1.04 | S. cerevisiae deletion strains, locus YNR052C, strain pop2, stronger effect = lower value 0.986 | S. cerevisiae deletion strains, locus YOL006C, strain TOP1, stronger effect = lower value 0.969 | S. cerevisiae deletion strains, locus YOL012C, strain htz1 0.718 | S. cerevisiae deletion strains, locus YOL147C, strain pex11, stronger effect = lower value 0.988 | S. cerevisiae deletion strains, locus YOR001W, strain rrp6, stronger effect = lower value 1.02 | S. cerevisiae deletion strains, locus YOR061W, strain CKA2, stronger effect = lower value 1 | S. cerevisiae deletion strains, locus YOR069W, strain VPS5, stronger effect = lower value 0.991 | S. cerevisiae deletion strains, locus YOR070C, strain gyp1, stronger effect = lower value 1.02 | S. cerevisiae deletion strains, locus YOR080W, strain dia2, stronger effect = lower value 1.01 | S. cerevisiae deletion strains, locus YOR083W, strain WHI5, stronger effect = lower value 1.01 | S. cerevisiae deletion strains, locus YOR106W, strain vam3, stronger effect = lower value 1.02 | S. cerevisiae deletion strains, locus YOR136W, strain idh2, stronger effect = lower value 0.988 | S. cerevisiae deletion strains, locus YOR144C, strain elg1, stronger effect = lower value 0.985 | S. cerevisiae deletion strains, locus YOR184W, strain ser1, stronger effect = lower value 0.952 | S. cerevisiae deletion strains, locus YOR265W, strain rbl2, stronger effect = lower value 0.987 | S. cerevisiae deletion strains, locus YOR270C, strain vph1, stronger effect = lower value 1.07 | S. cerevisiae deletion strains, locus YOR290C, strain snf2, stronger effect = lower value 0.981 | S. cerevisiae deletion strains, locus YOR316C, strain cot1, stronger effect = lower value 0.992 | S. cerevisiae deletion strains, locus YPL051W, strain arl3, stronger effect = lower value 1.02 | S. cerevisiae deletion strains, locus YPL055C, strain LGE1, stronger effect = lower value 1.02 | S. cerevisiae deletion strains, locus YPL078C, strain atp4, stronger effect = lower value 0.996 | S. cerevisiae deletion strains, locus YPL106C, strain sse1, stronger effect = lower value 1.04 | S. cerevisiae deletion strains, locus YPL240C, strain hsp82, stronger effect = lower value 0.986 | S. cerevisiae deletion strains, locus YPR119W, strain clb2, stronger effect = lower value 0.984 | S. cerevisiae deletion strains, locus YPR141C, strain kar3, stronger effect = lower value 0.96 | S. cerevisiae deletion strains, locus YPR163C, strain tif3, stronger effect = lower value 0.97 | S. cerevisiae deletion strains, locus YPR167C, strain met16, stronger effect = lower value 0.981 | S. cerevisiae deletion strains, strain wtn01, stronger effect = lower value 0.98 | S. cerevisiae strains, strain wild type, stronger effect = lower value 1
